The values that follow come from PubChem BioAssay.

The nature of assay [1]: compound effects on lung adenocarcinoma cell viability – A549, calcein-AM fluorescence, 48 h, basal, profiling panel (AID 1162). The settings on record: higher = more signal.
Assay [2] is described as follows: compound effects on differentiated 3T3-L1 adipocyte viability – cell-based, 3T3-L1 adipocytes, calcein-AM fluorescence, 48 h, basal, profiling panel (AID 1163). The note with it: 3T3-L1 adipocytes viability, higher = more signal.
Assay [3] can be described thus: compound effects on hepatocellular carcinoma cell viability – HepG2, calcein-AM fluorescence, 48 h, basal, profiling panel (AID 1164). The note with it: higher = more signal.
Assay [4] in a line: compound effects on multiple myeloma cell viability – MM1S, calcein-AM fluorescence, 48 h, basal, profiling panel (AID 1165).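 Also: viability of MM1S multiple myeloma cells under basal unstimulated conditions.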 The note with it: higher = more signal.
A short description of assay [5]: calcein-AM signal in unstimulated myeloma cells – cell-based, calcein-AM fluorescence, 48 h, PK04 Diversity Set, profiling panel (AID 1166).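 Also: cells grown under basal conditions without added stimulus.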 The settings on record: RPMI8226 myeloma viability, higher = more signal.
The nature of assay [6]: JC-1 mitochondrial signal, unstimulated HepG2 cells – cell-based, JC-1 fluorescence, 24 h, 100 nL compound, profiling panel (AID 1167). The note with it: HepG2 mitochondrial potential, higher = more signal.
A short description of assay [7]: JC-1 mitochondrial signal, unstimulated adipocytes – cell-based, JC-1 fluorescence, 3T3-L1 adipocytes, 24 h, 100 nL compound, profiling panel (AID 1168). The settings on record: JC-1 mitochondrial fluorescence, higher = more signal, called active from +8 up or from −8 down.
Assay [8] can be described thus: JC-1 mitochondrial signal, unstimulated myeloma cells – cell-based, JC-1 fluorescence, RPMI8226, 24 h, 100 nL compound, profiling panel (AID 1169). The note with it: JC-1 mitochondrial potential fluorescence, higher = more signal.
Assay [9] in a line: JC-1 mitochondrial signal, unstimulated MM1S myeloma – cell-based, JC-1 fluorescence, 24 h, 100 nL compound, profiling panel (AID 1170). The note with it: MM1S mitochondrial potential, higher = more signal.
The nature of assay [10]: resazurin metabolic signal in A549 cells – cell-based, resazurin fluorescence, 24 h, PK04 Diversity Set, profiling panel (AID 1171). The note with it: A549 viability, higher = more signal, called active from +8 up or from −8 down.

Molecules are shown by their SMILES. Calls of active or inactive are those of the source.
Also: test concentration not given here.

In the case of `C[N+](C)(C)CCCCNC(=O)[C@H]1C[C@H]2C(=O)N[C@@H](Cc3ccccc3)C(=O)N2[C@H]1c1ccc(O)cc1`, the z-score is -0.111 in assay [1]; -0.649 in assay [2]; 0.0005 in assay [3]; 0.27 in assay [4]; -0.546 in assay [5]; 0.169 in assay [6]. Moreover, the z-score in assay [7] is -0.333 (inactive); in assay [8], -0.831; in assay [9], -1.13; in assay [10], -0.486 (inactive).
In the case of `C=CC[C@@]1(C(=O)NCc2ccccc2)N=C(c2ccc(OCCCO)cc2)O[C@@H]1c1ccccc1N=[N+]=[N-]`, the z-score is -0.586 in assay [1]; 0.117 in assay [2]; 0.317 in assay [3]; -1.48 in assay [4]; -1.26 in assay [5]; -0.827 in assay [6]. Further, the z-score in assay [7] is 0.693 (inactive); in [8] it was -1; in assay [9] it was -0.85; in [10], -0.307 (inactive).
`C=CC[C@]1(C(=O)NCCCOC)N=C(c2ccc(OCCCO)cc2)O[C@H]1c1ccccc1N=[N+]=[N-]`: the z-score in [1] is -0.707; in assay [2], 0.346; in assay [3], 0.0592; in assay [4], -1.78; in assay [5], -1.47; in assay [6], 0.111. For the same molecule, the z-score in assay [7] was 1.06 (inactive); in [8] it was -0.68; in [9], -0.114; in assay [10] it was 0.393 (inactive).
As to `COC(=O)[C@@]1(Cc2ccc(F)cc2)[C@H]2c3cc(C(=O)N4CCCC4)n(Cc4ccc(C)o4)c3C[C@H]2CN1C(=O)c1ccccc1`, the z-score is -0.981 in [1]; 0.681 in assay [2]; -0.498 in assay [3]; -2.99 in [4]; -3.74 in assay [5]; 2.32 in assay [6]. Further, the z-score was 0.096 (inactive) in [7], -0.486 in [8], -2.84 in assay [9] and -0.72 (inactive) in assay [10].
As to `COc1cc(CO)cc(I)c1O[C@H]1C=C(C(=O)NCCO)C[C@@H](N(CCN2CCOCC2)C(=O)C2CCOC2)[C@@H]1O` (stereo not given in full), the z-score was 0.736 in assay [1]; -0.917 in [2]; 0.51 in assay [3]; 0.317 in [4]; 0.402 in assay [5]; 1.05 in [6]. The z-score was 0.57 (inactive) in [7], 0.0404 in assay [8], 0.684 in assay [9] and -0.435 (inactive) in assay [10].
As to `CC[C@@H]1C=C(C(=O)O)[C@H](c2ccco2)N1S(=O)(=O)c1ccc(C)cc1`, the z-score in [1] was -0.364; in assay [2], -0.538; in assay [3] it was 0.186; in assay [4], -0.019; in assay [5], -0.29; in assay [6] it was -0.0247. Besides, the z-score in [7] is -1.25 (inactive); in assay [8] it was 0.604; in assay [9], -1.26; in [10] it was -0.68 (inactive).
With `C=CCNC(=O)[C@H]1[C@@H]2C(=O)O[C@@H](c3ccccc3)[C@@H](c3ccccc3)N2[C@@H](c2ccc(O)cc2)[C@]12C(=O)N(C(=O)OCCOC)c1ccc(C#CCNC(N)=O)cc12`, the z-score in assay [1] was -0.755; in assay [2] it was 0.0896; in assay [3], 0.264; in assay [4], -0.303; in assay [5], -0.479; in assay [6] it was -1.33. Further, the z-score was 0.817 (inactive) in [7], -0.294 in assay [8], 0.179 in assay [9] and -0.157 (inactive) in assay [10].
